# Compounds with a hit are over-represented: about 7.2% of the library has one in this group of screens.
# AHR activator: human AHR activation; AID 2796; actives 2.5% (n = 320,000); activation, % at 5 µM; P35869; AHR-responsive luciferase reporter cells, luminescence; in the data active means activation above about 47%;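 further: 0% = vehicle wells and 100% = reference agonist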
# ALR inh: human ALR oxidase inhibition via reduced H2O2. P55789. purified ALR, DTT oxidation, H2O2 HRP-luminol luminescence. inhibition, % (test concentration not listed). actives 3.8% (n = 290,000);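 active means mean replicate inhibition above about 79%, with every replicate also reaching it, limit read from the data; inconclusive means only one of the two criteria met; inactive means mean below limit and not every replicate reaching it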
# VLA-4 inh: inhibition in a human VLA-4 binding assay; P13612; VLA-4 expressing cells, ligand binding flow cytometry; inhibition, % (about 7 µM as worked out from the volumes in the protocol); actives 0.2% (n = 330,000); AID 2557; in the data active means inhibition above about 50%
# A1 inh: inhibitors of the anti-apoptotic protein A1, read as caspase activation; MEF A1-2A-BIM cells, Caspase-Glo 3/7 luminescence, 3 h; percent of clofoctol response, vehicle zero; AID 2462; caspase activation, % (concentration not given with the values); actives 0.066% (n = 330,000);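 active means over half of replicate activation scores above 10%, or exactly half above 10 with the replicate mean above 10; inconclusive means replicate mean below 10 yet half the replicates above 10; inactive means over half of replicates below 10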
# SUMO Mot1 rescue: SUMOylation pathway inhibition by Mot1-301 growth rescue | S. cerevisiae Mot1-301 growth rescue, ATP luminescence, 38.5C; percent above DMSO median, 100 means doubled | growth rescue, % at 18.8 µM | actives 1% (n = 320,000);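 active means every valid replicate shows activation above 250% relative to neutral control wells; inactive means the rest, any valid replicate at or below 250%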;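 further: OY570 slx delta 5 strain wells were the positive control but not used for scaling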
# Efflux pump mplx: blocks antifungal efflux pumps in multiplex yeast assay | S. cerevisiae Candida pump triplex, Nile Red efflux | inhibition, % at 10 µM | actives 0.44% (n = 330,000);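 active means plate passing quality check with inhibition over a set limit, or well fluorescence over plate mean plus 4 SD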;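 further: Nile Red retained in pooled yeast measured as flow cytometry median fluorescence; 0% = buffer negative control and 100% = Enniatin B positive control; higher means more Nile Red kept so more efflux inhibition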
# * = called active by the depositor; ? = inconclusive; / = no result shown.
SMILES,AHR activator,ALR inh,VLA-4 inh,A1 inh,SUMO Mot1 rescue,Efflux pump mplx
COc1ccc([N+](=O)[O-])c(S(=O)(=O)c2ccccc2)n1,-3,97*,17,2,262,0
O=C1C=C(Nc2ccc(O)cc2)CC(c2ccco2)C1 (stereo not drawn),3,99*,-1,0,-2,0
COc1ccc(N2CCN(C(=O)Nc3ccccc3Cl)CC2)cc1,-4,87*,0,0,3,0
CCN(CC)C(=O)CSc1nnc(-c2cc3ccccc3cc2O)n1CC,6,85*,-2,2,4,1
COc1ccc(C(=O)NC(=S)NNC(=O)c2ccncc2)cc1Br,2,99*,7,0,-7,0
O=C1CC(SCc2nc3ccccc3[nH]2)C(=O)N1c1cccc(Cl)c1 (stereo not drawn),10,98*,7,0,7,0
Cc1ccc(C(C(=O)NC(C)(C)C)N(Cc2ccc3c(c2)OCO3)C(=O)c2ccc(CN3CCOCC3)o2)o1 (stereo not drawn),-2,-5,11,-1,-14,0
CCOC(=O)c1sc(N/N=C/c2ccccc2)nc1C,61*,/,/,0,-14,0
CCOc1ccccc1CNC(=O)CCn1ccc2cc(S(=O)(=O)N3CCCCC3)ccc21,2,-10,0,0,-4,0
COc1ccc(-c2nc(CSCC(=O)NC3CC3)c(C)o2)cc1OC,3,99*,-7,0,27,0
CCOC(=O)c1ccc(S(=O)(=O)Nc2nc3cc(S(=O)(=O)NC4=NCCCCC4)ccc3s2)cc1,1,97*,3,-1,-15,1
COCCN(CCOC)S(=O)(=O)c1ccc(C(=O)Nc2sc3c(c2C(N)=O)CCCCC3)cc1,9,91*,-1,0,8,0
CC(C)Cn1c(-c2ccc(Br)cc2)c[nH]c1=S,7,97*,15,0,-15,0
O=C(CCCn1c(=S)[nH]c2ccccc2c1=O)N1CCCCC1,-2,75,17,1,4,0
NS(=O)(=O)c1ccc(CCNC(=O)CSCc2ccccc2)cc1,0,-16,-13,1,22,0
C/C(=N\Nc1ccc(S(N)(=O)=O)cc1[N+](=O)[O-])c1ccco1,-2,-8,4,0,20,0
N=c1c2c3c(sc2ncn1Nc1ccccc1)CCC3,68*,6,16,0,120,0
CCOC(=O)c1ccccc1NS(=O)(=O)c1ccc(OCC)cc1,4,-8,-8,0,5,0
Brc1ccc(-c2nc(-c3cccnc3)no2)o1,63*,7,3,-5,15,0
O=C(Nc1ccc(Br)cc1)c1cccc(S(=O)(=O)Nc2ccccn2)c1,61*,-3,16,-12,67,0
Cc1ccc(/C=N/Nc2cc(C)nc(N3CCOCC3)n2)cc1,13,2,9,1,438,0
COc1ccc(N/C(=C(/C(Cl)=C(Cl)Cl)[N+](=O)[O-])n2nnc3ccccc32)cc1OC,9,-13,10,0,5,0
O=C(c1cc(-c2ccc(Cl)cc2)on1)N1CCCCCC1,-1,-5,0,-2,-12,0
CNC(=O)CCc1[nH]c2ccccc2c1Sc1ccccc1,1,98*,-3,1,3,0
O=C(COc1cc(F)ccc1[N+](=O)[O-])Nc1ccc2c(c1)OCO2,-4,0,7,0,0,0
SMILES,AHR activator,ALR inh,VLA-4 inh,A1 inh,SUMO Mot1 rescue,Efflux pump mplx
Oc1ccccc1/C=C/c1noc(-c2ccccc2O)n1,66*,-2,-7,-7,3,0
COc1cc(NC(=O)c2ccc(Br)cc2)c(OC)cc1NC(=O)c1ccccc1,63*,-27,15,1,-3,0
Nc1ccc(Sc2ccccc2CC(=O)O)cc1,-1,99*,-15,0,132,0
COCCNC(=O)c1c(N)n(/N=C/c2cccs2)c2nc3ccccc3nc12,50*,-4,-26,-1,124,0
CC1CCN(c2ccc(NC(=O)Cc3ccccc3)cc2)CC1,5,-9,11,0,83,0
O=C(CCNS(=O)(=O)c1ccccc1)OCC(=O)c1ccc(Br)cc1,-2,-12,14,-1,46,0
CC(C)c1ccc(N(CC(=O)N2CCOCC2)S(C)(=O)=O)cc1,0,-7,-2,0,-9,0
O=C(CSc1ccc2nnc(CCNC(=O)c3ccccc3)n2n1)NCc1ccco1,-2,18,6,-1,0,0

# From PubChem
